DT40 TDP1 CPT – growth inhibition of DT40 Tdp1-/-;hTDP1 cells with camptothecin (screen for TDP1 inhibitors); chicken DT40 Tdp1-/-;hTDP1 cells + 20 nM CPT, ATP luminescence, 48 h; Potency, µM (series often up to 46.2 µM), actives largely listed as inhibitors; 420,000 tested, 12% active; further: nearly all actives have a fitted effect of over 55% in size
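Chicken DT40 Tdp1-/- cells complemented with human TDP1, 400 cells/well, exposed to compounds plus 20 nM camptothecin for at least 48 h at 37 C; viability read as ATP content by CellTiter-Glo luminescence.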
TDP1 block – TDP1 (human) enzyme inhibition. Q9NUW8. recombinant TDP1, AlphaScreen DNA substrate cleavage. Potency, µM (doses to about 130 µM), usual class: inhibitors. 350,000 tested, 0.28% active. AID 485290; further: nearly all actives have a fitted effect of over 40% in size
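AlphaScreen read-out: signal falls as enzyme removes the 3' tyrosine-FITC from a 5'-biotinylated DNA oligo (15 nM, 5 min, RT). Enzyme was E. coli-made recombinant Tdp1 at 1 nM, exposed to compound for 15 min beforehand; beads 10 ug/ml, 10 min.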
TDP1 cell noCPT – qHTS for Inhibitors of human tyrosyl-DNA phosphodiesterase 1 (TDP1): qHTS in cells in absence of CPT. DT40 Tdp1-/- hTDP1 cells, no CPT, ATP luminescence, 48 h. Potency, µM (top dose mostly 46.2 µM), hits mostly inhibitors. 420,000 tested, 15% active. AID 686978, 2013; further: nearly all actives have a fitted effect of over 55% in size
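A cellular qHTS used chicken DT40 cells lacking endogenous Tdp1 but carrying stably transfected human TDP1. Compounds were applied without camptothecin, and cell growth kinetics were judged by ATP-dependent luminescence after ≥48 hr.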
ClpP mod – qHTS Assay for Activators of ClpP | purified B. subtilis ClpP, FRET peptide cleavage, 20 min | 340,000 tested, 1.9% active | Potency, µM (doses to about 57.5 µM); active means well fitted falling curve with a large enough effect; inconclusive means small, poorly fitted or top-dose-only effect; inactive means no such curve, though single readings can be large or run the other way; further: the source files actives as falling curves though it sought activators and does not explain the sign; nearly all actives have a fitted effect of over 65% in size
Target sequence (P80244 whole entry, looked up): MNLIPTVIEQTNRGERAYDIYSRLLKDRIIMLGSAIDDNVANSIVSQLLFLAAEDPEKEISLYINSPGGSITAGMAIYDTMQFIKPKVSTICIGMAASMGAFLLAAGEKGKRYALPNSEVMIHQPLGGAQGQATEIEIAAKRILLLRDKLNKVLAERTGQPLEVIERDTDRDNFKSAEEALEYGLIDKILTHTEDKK
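Buffer: 100 mM Tris/HCl pH8, 100 mM KCl, 0.05% low protease BSA, 2.5% glycerol, 0.01% Tween-20. ClpP 10 microg/mL final; 20 min RT; delta FRET normalized to ADEP and DMSO controls.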
Large screens that a line does not name were inactive. Hits are enriched below; roughly 17% of the tested compounds scored in any of these assays. Unless noted, the call rests on the fitted dose curve; in most records, active means well fitted curve in the direction sought with a large enough effect; inconclusive means small, poorly fitted or top-dose-only effect, or another doubt; inactive means no such curve, though single readings can be large; an effect the other way counts as inactive or inconclusive.

Cc1ccc(OCC(=O)O/N=C(\N)Cc2ccc([N+](=O)[O-])cc2)cc1C	none (no result: TDP1 block)
Cc1ccc(NC(=O)CSc2nc(C3CCCC3)nc3c2c(=O)n(C)c(=O)n3C)c(C)c1	none
COc1cccc(CNC(=O)C2CCN(c3nn4c(=O)cc(C)nc4s3)CC2)c1	none
Cc1ccc(NC(=O)c2c(C)oc3ccc(O)c(CN4CCCCCC4)c23)cc1	DT40 TDP1 CPT 15µM, TDP1 cell noCPT 16µM
CCC(=O)N1CCN(c2ccc(NC(=O)COc3ccc(C)cc3C)cc2)CC1	DT40 TDP1 CPT inconclusive, TDP1 cell noCPT 18µM (no result: ClpP mod)
CCc1cc2c(=O)c(-c3ccc4c(c3)OCCO4)c(C)oc2cc1OS(C)(=O)=O	DT40 TDP1 CPT inconclusive, TDP1 cell noCPT 26µM
CC(C)CCn1c(Oc2ccc(Cl)cc2)nc2c1c(=O)n(C)c(=O)n2C	DT40 TDP1 CPT inconclusive, TDP1 cell noCPT inconclusive
O=C(CSc1cn(CCNC(=O)c2ccccc2)c2ccccc12)NCc1ccco1	DT40 TDP1 CPT 26µM, TDP1 cell noCPT inconclusive
Cc1ccc(C2Nc3ccccc3NC3=C2C(=O)CC(C)(C)C3)c(O)c1 (stereo not drawn)	none (no result: TDP1 block, ClpP mod)
CCC(C(=O)NCCc1ccc(OC)c(OC)c1OC)n1nc(C)c2sc3ccccc3c2c1=O (stereo not drawn)	DT40 TDP1 CPT 9.2µM, TDP1 cell noCPT 12µM
COc1cccc(CNC(=O)CSc2cc(C)[nH]c(=O)n2)c1	none
CCOc1ccc(-c2cc(C)n3nc(C(N)=O)cc3n2)cc1	ClpP mod 15.8µM
CCCCCCCCn1ccc(=N)cc1	DT40 TDP1 CPT 2.06µM, TDP1 cell noCPT 1.84µM, ClpP mod inconclusive
CC(=O)c1cccc(NC(=O)C(=O)c2cn(CC(=O)N3CCCCC3)c3ccccc23)c1	DT40 TDP1 CPT 26µM, TDP1 cell noCPT 23µM
CC(C)N(C(=O)CN1C(=O)C(=O)c2ccccc21)c1ccccc1	none (no result: ClpP mod)
CCCCn1c(N)c(N(CCC(C)C)C(=O)COC(=O)Cc2ccc(Cl)cc2)c(=O)[nH]c1=O	DT40 TDP1 CPT inconclusive (no result: TDP1 block)
OC(CNC1CCCCC1)CON=C1CCSc2c(Cl)cccc21 (stereo not drawn)	DT40 TDP1 CPT 23µM, TDP1 cell noCPT 8.2µM (no result: TDP1 block)
Cc1ccc(NC(=O)C2CCCN(c3ncnc4onc(-c5ccc(F)cc5)c34)C2)c(Cl)c1 (stereo not drawn)	DT40 TDP1 CPT inconclusive, TDP1 cell noCPT inconclusive
Oc1ccc(NCc2ccccc2OCc2ccccc2)cc1	DT40 TDP1 CPT 18µM, TDP1 cell noCPT 23µM
N#Cc1ccc(Nc2nc(NCc3ccccc3)nc3ccsc23)cc1	DT40 TDP1 CPT 6.51µM, TDP1 cell noCPT 1.84µM (no result: TDP1 block)
Cc1sc(-c2cc3ccccc3oc2=O)nc1-c1ccc(Cl)cc1	ClpP mod 31.6µM
Cn1nc(C(C)(C)C)cc1C(=O)N1CCCCC1c1cc(C(=O)Nc2ccccc2)no1 (stereo not drawn)	DT40 TDP1 CPT 21µM, TDP1 cell noCPT 23µM (no result: TDP1 block)
CC(C)c1cc(CN2C(C)COCC2C)cc(C(C)C)c1O (stereo not drawn)	DT40 TDP1 CPT 20.6µM, TDP1 cell noCPT inconclusive (no result: TDP1 block)
CCN(CCCNC(=O)Cn1ncc2c([nH]c3ccc(C)cc32)c1=O)Cc1ccccc1	DT40 TDP1 CPT inconclusive, TDP1 cell noCPT 16µM
CC(=O)c1ccc(-c2ccc([C@H]3[C@H]4C=CC[C@@H](C)[C@@H]4C(=O)N3Cc3ccccc3)c(F)c2)cc1	DT40 TDP1 CPT 13µM, TDP1 cell noCPT 13µM
CCOc1ccc(S(=O)(=O)NCCc2csc3nc(-c4ccc(OC)c(OC)c4)nn23)cc1	DT40 TDP1 CPT inconclusive, TDP1 cell noCPT inconclusive
COc1ccc(S(=O)(=O)N2CCOCC2)cc1NC(=O)c1cccc(-n2cccc2)c1	DT40 TDP1 CPT inconclusive, TDP1 cell noCPT inconclusive (no result: TDP1 block)
CCN1C[C@@H]2[C@@H]3C(=O)N(C)C(=O)[C@@H]3[C@](CC)(C1=O)N2C(=O)c1ccc(C(C)(C)C)cc1	none
N#CC(C#N)=Cc1cn(-c2ncc(C(F)(F)F)cc2Cl)c2ccccc12	DT40 TDP1 CPT inconclusive, ClpP mod 15.8µM
CCOC(=O)N1CCN(C(=O)/C=C/c2ccc(OC)c(OC)c2)CC1	none
CCOc1ccc(C2CC(c3ccc(F)cc3)n3ncnc3N2)cc1 (stereo not drawn)	DT40 TDP1 CPT inconclusive, TDP1 cell noCPT 21µM
Cc1ccc(NC(=S)NCCc2ccccc2)c(C)c1	DT40 TDP1 CPT inconclusive, TDP1 cell noCPT inconclusive
CCC1CN(C(=O)Nc2cc(Cl)c(OC)cc2OC)c2ccccc2O1 (stereo not drawn)	none
C=CCN(c1ccccc1OC)S(=O)(=O)c1cccc(C(=O)NCC(c2ccc(OC)cc2)N2CCCC2)c1 (stereo not drawn)	DT40 TDP1 CPT 3.7µM, TDP1 cell noCPT 7.3µM (no result: TDP1 block)
COc1cc(CN2CCCC(n3cc(C(=O)N4CCCCC4)nn3)C2)cc2c1OCO2 (stereo not drawn)	none (no result: TDP1 block, ClpP mod)
COC(C(=O)C(O)C(C)O)C1Cc2cc3cc(OC4CC(OC5CC(O)C(O)C(C)O5)C(O)C(C)O4)c(C)c(O)c3c(O)c2C(=O)C1OC1CC(OC2CC(OC3CC(O)C(OC)C(C)O3)C(O)C(C)O2)C(O)C(C)O1 (stereo not drawn)	DT40 TDP1 CPT 0.103µM, TDP1 cell noCPT 0.146µM (no result: TDP1 block)
Cc1ccc(C)n1-c1ccc(C(=O)NN)cc1	DT40 TDP1 CPT 7.3µM, TDP1 cell noCPT 21µM
Cc1ccc(-c2cc(C(=O)N3CCN(S(=O)(=O)c4ccc(Br)s4)CC3)[nH]n2)c(C)c1	DT40 TDP1 CPT 11.6µM, TDP1 cell noCPT 18.4µM
CC1CCN(C(=O)c2ccc3c(c2)NC(=O)/C(=C/c2ccccc2)S3)CC1	DT40 TDP1 CPT inconclusive
O=C(Nc1ccc(F)cc1F)C1CCCN(c2ncnc3c2nc2n3CCCCC2)C1 (stereo not drawn)	DT40 TDP1 CPT 13µM, TDP1 cell noCPT 15µM (no result: ClpP mod)
CN(C)CCNC(=O)C(=O)Nc1cc2c3c(c1)CCN3C(=O)CC2	none
Cc1ccc(CN(Cc2ccco2)C(=O)COc2ccc(C(C)C)cc2)cc1	DT40 TDP1 CPT inconclusive, TDP1 cell noCPT inconclusive
COc1ccc(CCN2CC(C(=O)NCc3cccc4[nH]ccc34)CCC2=O)cc1 (stereo not drawn)	DT40 TDP1 CPT inconclusive, TDP1 cell noCPT inconclusive
COc1ccccc1NS(=O)(=O)c1cc(NC(=O)CCc2nc3ccccc3c(=O)[nH]2)ccc1C	DT40 TDP1 CPT inconclusive, TDP1 cell noCPT inconclusive (no result: TDP1 block)
O=C(CCNC(=O)c1ccco1)NC(Cc1c[nH]c2ccccc12)C(=O)O (stereo not drawn)	none
CCC(=O)Nc1cccc(C(=O)/C=C/c2ccccc2)c1	DT40 TDP1 CPT 4.1µM, TDP1 cell noCPT 5.2µM, ClpP mod 16µM (no result: TDP1 block)
COc1ccc(CCn2c(=S)[nH]c(=O)c3c(C)cc(C)nc32)cc1OC	none
Cc1cccc(N(CC(=O)NCCc2ccccc2)S(=O)(=O)c2ccccc2)c1C	DT40 TDP1 CPT 16µM, TDP1 cell noCPT 18µM (no result: TDP1 block)
COc1cc(C(=O)OCCc2cc3ccccc3c(=O)o2)cc(OC)c1OC	DT40 TDP1 CPT 4.1µM, TDP1 cell noCPT 5.8µM

High-throughput results from PubChem.
